Data reported in PubChem BioAssay AID1159580 (chemical genetic matrix, 2015).
Out of some 5,500 compounds screened, about 2,000 (36%) were called active. Another 18% or so got no clear call; they are omitted. Rule as the data show it: active = normalized growth mostly below about 0.91 (no sharp cut-off); inconclusive = no clear call, values can overlap the other calls; inactive = mostly above about 0.92. This is one part of the list.

Assay: chemical genetic growth profiling, strain panel (AID 1159580);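 also: tested at 20 µM; growth read once vehicle control cultures reached saturation at 30 °C; 1 = growth at the plate median or of vehicle wells; lower values mean less growth of the strain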
Settings: S. cerevisiae deletion strains, growth OD

Measured: normalized growth

Nc1nc(F)nc2c1ncn2[C@@H]1O[C@H](COP(=O)(O)O)[C@@H](O)[C@@H]1O
inactive: locus YAL021C, strain ccr4, active compounds read low 0.989 | locus YAL026C, strain drs2, active compounds read low 0.999 | locus YAL030W, strain snc1, active compounds read low 1 | locus YBL061C, strain skt5, active compounds read low 0.997 | locus YBR009C, strain hhf1, active compounds read low 1.01 | locus YBR023C, strain chs3, active compounds read low 0.999 | locus YBR171W, strain sec66, active compounds read low 1 | locus YBR231C, strain swc5, active compounds read low 0.999 | locus YBR279W, strain paf1, active compounds read low 1 | locus YCL011C, strain gbp2, active compounds read low 0.994 | locus YCL016C, strain dcc1, active compounds read low 0.997 | locus YCL061C, strain MRC1, active compounds read low 0.989 | locus YCL069W, strain vba3, active compounds read low 0.993 | locus YCR088W, strain abp1, active compounds read low 0.992 | locus YDL005C, strain med2, active compounds read low 0.984 | locus YDL040C, strain nat1, active compounds read low 0.997 | locus YDR001C, strain nth1, active compounds read low 0.993 | locus YDR069C, strain doa4, active compounds read low 0.997 | locus YDR137W, strain rgp1, active compounds read low 1 | locus YDR159W, strain sac3, active compounds read low 0.985 | locus YDR195W, strain ref2 0.968 | locus YDR297W, strain sur2, active compounds read low 1.01 | locus YDR334W, strain swr1, active compounds read low 0.991 | locus YDR335W, strain msn5, active compounds read low 0.997 | locus YDR392W, strain spt3, active compounds read low 0.976 | locus YEL003W, strain gim4, active compounds read low 0.995 | locus YEL037C, strain rad23, active compounds read low 0.993 | locus YEL061C, strain CIN8 (second series), active compounds read low 0.994 | locus YER015W, strain faa2, active compounds read low 0.995 | locus YER016W, strain bim1, active compounds read low 0.993 | locus YER111C, strain swi4, active compounds read low 1 | locus YER155C, strain BEM2 (second series), active compounds read low 0.993 | locus YFR010W, strain ubp6, active compounds read low 1.01 | locus YGL167C, strain pmr1, active compounds read low 0.989 | locus YGL173C, strain kem1, active compounds read low 1 | locus YGL227W, strain vid30, active compounds read low 0.992 | locus YGL240W, strain doc1, active compounds read low 0.984 | locus YGL253W, strain hxk2, active compounds read low 0.998 | locus YHR013C, strain ard1, active compounds read low 0.99 | locus YHR027C, strain rpn1, active compounds read low 0.986 | locus YHR030C, strain SLT2, active compounds read low 1.03 | locus YHR079C, strain IRE1, active compounds read low 1.04 | locus YHR142W, strain chs7, active compounds read low 0.991 | locus YJL092W, strain hpr5, active compounds read low 0.982 | locus YJL095W, strain BCK1 (second series), active compounds read low 0.994 | locus YJL095W, strain BCK1, active compounds read low 0.993 | locus YJL115W, strain asf1, active compounds read low 0.991 | locus YJL129C, strain trk1, active compounds read low 0.994 | locus YJL154C, strain vps35, active compounds read low 0.998 | locus YJL164C, strain tpk1, active compounds read low 0.982 | locus YJL166W, strain qcr8, active compounds read low 1 | locus YJL187C, strain SWE1, active compounds read low 0.989 | locus YJR066W, strain TOR1, active compounds read low 0.967 | locus YKL160W, strain elf1, active compounds read low 1 | locus YKR026C, strain gcn3, active compounds read low 0.977 | locus YKR091W, strain srl3, active compounds read low 0.997 | locus YLL001W, strain dnm1, active compounds read low 0.987 | locus YLL026W, active compounds read low 0.989 | locus YLL041C, strain sdh2, active compounds read low 0.997 | locus YLR027C, strain aat2, active compounds read low 1 | locus YLR113W, strain HOG1, active compounds read low 0.979 | locus YLR221C, strain rsa3, active compounds read low 1 | locus YLR258W, strain gsy2, active compounds read low 0.992 | locus YLR262C, strain YPT6 (second series), active compounds read low 1 | locus YLR320W, strain mms22, active compounds read low 0.968 | locus YLR342W, strain FKS1, active compounds read low 0.999 | locus YLR357W, strain rsc2, active compounds read low 0.994 | locus YLR370C, strain arc18, active compounds read low 0.998 | locus YLR384C, strain iki3, active compounds read low 0.982 | locus YML120C, strain ndi1, active compounds read low 1.01 | locus YMR058W, strain fet3, active compounds read low 1 | locus YMR125W, strain sto1, active compounds read low 0.981 | locus YMR129W, active compounds read low 1.01 | locus YMR205C, strain PFK2, active compounds read low 0.975 | locus YMR231W, strain pep5, active compounds read low 0.995 | locus YNL071W, strain lat1, active compounds read low 0.995 | locus YNL183C, strain NPR1, active compounds read low 0.96 | locus YNL209W, strain ssb2, active compounds read low 1 | locus YNL248C, strain rpa49, active compounds read low 0.996 | locus YNL322C, strain KRE1 (second series), active compounds read low 0.99 | locus YNR049C, strain mso1, active compounds read low 0.995 | locus YOR001W, strain rrp6, active compounds read low 1 | locus YOR070C, strain gyp1, active compounds read low 1 | locus YOR080W, strain dia2, active compounds read low 0.989 | locus YOR083W, strain WHI5, active compounds read low 1 | locus YOR106W, strain vam3, active compounds read low 1.02 | locus YOR231W, strain MKK1, active compounds read low 1.04 | locus YOR265W, strain rbl2, active compounds read low 1 | locus YOR270C, strain vph1, active compounds read low 0.977 | locus YOR290C, strain snf2, active compounds read low 0.979 | locus YPL051W, strain arl3, active compounds read low 1 | locus YPL078C, strain atp4, active compounds read low 0.991 | locus YPL106C, strain sse1, active compounds read low 1 | locus YPL240C, strain hsp82, active compounds read low 1.01 | locus YPL256C, strain CLN2, active compounds read low 1.03
